Measured values published in the supplement of paper PMC10849652.
The full data set covers some 8,800 targets. This sample favours those with a hit. About 0.5% of all pairs of compound and target were hits.

How the values were obtained:
Experiment in all cases: log2 fold change, soluble protein after heating vs DMSO (PISA); higher = thermal stabilisation; K562 lysate, 10 uM; active = over 0.2 and 3.5 SD of the protein, either way, in both replicates (recomputed)
vemurafenib = compound: CCCS(=O)(=O)Nc1ccc(F)c(C(=O)c2c[nH]c3ncc(-c4ccc(Cl)cc4)cc23)c1F [vemurafenib]
In short: (§1)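 Following dounce homogenisation of K562 pellets in PBS pH 7.4 with 1 mM MgCl2, crude extract at 1 mg/mL protein was incubated for 30 min with 10 μM compound. Aliquots were then heated for 3 min over 48°C-58°C and pooled, NP-40 was added to 0.5% at 4°C, and soluble protein was recovered as the supernatant at 21,000xg for 90 min. Channel-sum-equalised TMTpro 16plex LC-MS/MS quantified this protein. Each value, from duplicates, is a log-two fold change in thermal stability relative to solvent controls.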

[1] = compound: CCCS(=O)(=O)Nc1ccc(F)c(C(=O)c2c[nH]c3ncc(Cl)cc23)c1F
In short: as §1

barasertib = compound: CCN(CCCOc1ccc2c(Nc3cc(CC(=O)Nc4cccc(F)c4)[nH]n3)ncnc2c1)CCOP(=O)(O)O [barasertib]
In short: as §1

[2] = compound: CC[C@@H]1C(=O)N(C)c2cnc(Nc3ccc(C(=O)NC4CCN(C)CC4)cc3OC)nc2N1C1CCCC1
In short: as §1

volasertib = compound: CC[C@@H]1C(=O)N(C)c2cnc(Nc3ccc(C(=O)N[C@H]4CC[C@H](N5CCN(CC6CC6)CC5)CC4)cc3OC)nc2N1C(C)C [volasertib]
In short: as §1

[3] = compound: CCn1c(C(=O)N(C2CC2)C2CC2)cc2c3c(ncn3C)c(Nc3cc(C)n(C)n3)nc21
In short: as §1

[4] = compound: CCn1cc(-c2ccnc3[nH]c(-c4cccc(CN(C)C)c4)cc23)c(-c2ccc(NC(=O)N(C)C)cc2)n1
In short: as §1

[5] = compound: CN1CCC(CNc2ccc3ncc(-c4cccc(OC(F)(F)F)c4)n3n2)CC1
In short: as §1

saracatinib = compound: CN1CCN(CCOc2cc(OC3CCOCC3)c3c(Nc4c(Cl)ccc5c4OCO5)ncnc3c2)CC1 [saracatinib]
In short: as §1

sotrastaurin = compound: CN1CCN(c2nc(C3=C(c4c[nH]c5ccccc45)C(=O)NC3=O)c3ccccc3n2)CC1 [sotrastaurin]
In short: as §1

alvocidib = compound: CN1CC[C@H](c2c(O)cc(O)c3c(=O)cc(-c4ccccc4Cl)oc23)[C@H](O)C1 [alvocidib]
In short: as §1

Tubastatin A = compound: CN1CCc2c(c3ccccc3n2Cc2ccc(C(=O)NO)cc2)C1 [Tubastatin A]
In short: as §1

[6] = compound: CNC(=O)C1=CC=CC=C1NC2=NC(=NC=C2Cl)NC3=C(C=C(C=C3)N4CCOCC4)OC
In short: as §1

defactinib = compound: CNC(=O)c1ccc(Nc2ncc(C(F)(F)F)c(NCc3nccnc3N(C)S(C)(=O)=O)n2)cc1 [defactinib]
In short: as §1

[7] = compound: CNc1nc(-c2ccc3c(N)n[nH]c3c2)cc(N2C[C@@H](C(=O)NC3CCCCC3)CC[C@H]2C)n1
In short: as §1

encorafenib = compound: COC(=O)N[C@@H](C)CNc1nccc(-c2cn(C(C)C)nc2-c2cc(Cl)cc(NS(C)(=O)=O)c2F)n1 [encorafenib]
In short: as §1

[8] = compound: COC(=O)[C@H](CCSC)NC(=O)C1=C(C=C(C=C1)NC[C@H](CS)N)C2=CC=CC=C2
In short: as §1

alisertib = compound: COc1cc(Nc2ncc3c(n2)-c2ccc(Cl)cc2C(c2c(F)cccc2OC)=NC3)ccc1C(=O)O [alisertib]
In short: as §1

[9] = compound: COc1cc2nc(-c3cc(F)ccc3O)nc(N[C@@H]3CNC[C@H]3C(C)(C)O)c2cc1OC
In short: as §1

gefitinib = compound: COc1cc2ncnc(Nc3ccc(F)c(Cl)c3)c2cc1OCCCN1CCOCC1 [gefitinib]
In short: as §1

Measured: log2 fold change

CSDE1 isoform 4 (UniProt O75534)
Chain of UniProt O75534 (O75534 whole entry, looked up): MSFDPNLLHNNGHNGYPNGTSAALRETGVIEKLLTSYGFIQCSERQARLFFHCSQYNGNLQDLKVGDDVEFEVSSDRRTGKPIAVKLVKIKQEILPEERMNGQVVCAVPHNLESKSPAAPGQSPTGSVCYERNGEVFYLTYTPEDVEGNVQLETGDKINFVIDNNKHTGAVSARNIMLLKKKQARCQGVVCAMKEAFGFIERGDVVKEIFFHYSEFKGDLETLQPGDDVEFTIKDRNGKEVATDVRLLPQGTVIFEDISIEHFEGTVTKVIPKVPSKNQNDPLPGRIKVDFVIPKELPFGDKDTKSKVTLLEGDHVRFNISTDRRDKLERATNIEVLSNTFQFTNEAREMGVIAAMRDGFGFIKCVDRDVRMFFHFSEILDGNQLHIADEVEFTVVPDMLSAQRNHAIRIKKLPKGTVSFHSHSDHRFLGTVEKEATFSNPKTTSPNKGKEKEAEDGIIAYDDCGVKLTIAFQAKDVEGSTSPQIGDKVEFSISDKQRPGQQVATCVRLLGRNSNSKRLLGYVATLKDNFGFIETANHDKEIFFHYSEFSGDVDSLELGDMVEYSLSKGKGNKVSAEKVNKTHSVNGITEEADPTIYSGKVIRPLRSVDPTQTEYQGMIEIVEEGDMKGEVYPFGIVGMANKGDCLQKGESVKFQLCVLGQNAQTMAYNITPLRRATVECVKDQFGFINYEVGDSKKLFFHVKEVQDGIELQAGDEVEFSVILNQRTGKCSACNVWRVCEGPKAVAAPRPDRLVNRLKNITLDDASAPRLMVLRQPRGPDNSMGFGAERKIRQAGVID
active: [8] 0.209
inactive: vemurafenib -0.002 | [1] 0.004 | barasertib 0.01 | [2] -0.083 | volasertib -0.041 | [3] 0.028 | [4] 0.069 | [5] -0.066 | saracatinib 0.003 | sotrastaurin -0.018 | alvocidib 0 | Tubastatin A -0.104 | [6] 0.01 | defactinib 0 | [7] -0.014 | encorafenib -0.008 | alisertib 0.004 | [9] -0.021 | gefitinib -0.014

CKM (UniProt P06732)
Chain of UniProt P06732 (P06732 whole entry, looked up): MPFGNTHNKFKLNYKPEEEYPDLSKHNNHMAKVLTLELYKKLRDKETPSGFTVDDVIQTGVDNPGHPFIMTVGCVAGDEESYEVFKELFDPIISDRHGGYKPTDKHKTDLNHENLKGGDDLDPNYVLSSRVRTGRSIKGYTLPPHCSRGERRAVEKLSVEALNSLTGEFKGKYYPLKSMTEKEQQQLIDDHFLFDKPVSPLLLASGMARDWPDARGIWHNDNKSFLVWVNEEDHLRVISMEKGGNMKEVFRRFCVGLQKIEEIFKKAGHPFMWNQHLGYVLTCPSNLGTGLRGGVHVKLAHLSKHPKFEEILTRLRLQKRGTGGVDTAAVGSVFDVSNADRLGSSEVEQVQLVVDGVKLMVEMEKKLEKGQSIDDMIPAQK
inactive: vemurafenib 0.072 | [1] -0.018 | barasertib -0.018 | [2] 0.086 | volasertib -0.084 | [3] -0.039 | [5] 0.17 | saracatinib -0.014 | sotrastaurin 0.086 | alvocidib -0.126 | Tubastatin A -0.091 | [6] -0.049 | defactinib -0.033 | [7] -0.037 | encorafenib 0.016 | [8] 0.026 | alisertib -0.015 | [9] 0.031 | gefitinib -0.065
active: [4] -0.574

CHORDC1 (UniProt Q9UHD1)
Chain of UniProt Q9UHD1 (Q9UHD1 whole entry, looked up): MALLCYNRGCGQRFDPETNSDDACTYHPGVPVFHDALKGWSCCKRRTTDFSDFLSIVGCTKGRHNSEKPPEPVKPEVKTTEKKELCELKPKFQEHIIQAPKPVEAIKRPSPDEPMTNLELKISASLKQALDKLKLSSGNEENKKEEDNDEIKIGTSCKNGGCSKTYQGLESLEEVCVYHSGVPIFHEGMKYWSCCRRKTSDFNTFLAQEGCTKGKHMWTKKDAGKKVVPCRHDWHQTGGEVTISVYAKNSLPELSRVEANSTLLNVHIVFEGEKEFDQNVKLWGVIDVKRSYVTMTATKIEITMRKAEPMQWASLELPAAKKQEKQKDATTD
inactive: vemurafenib 0.017 | [1] -0.003 | barasertib -0.029 | [2] 0.009 | volasertib 0.02 | [3] 0.002 | [5] -0.003 | saracatinib -0.006 | sotrastaurin -0.036 | alvocidib 0.033 | Tubastatin A 0.004 | [6] 0.007 | defactinib 0 | [7] -0.002 | encorafenib -0.029 | [8] -0.018 | alisertib -0.012 | [9] -0.008 | gefitinib -0.026
active: [4] 0.288

DNAJC5 (UniProt Q9H3Z4)
Chain of UniProt Q9H3Z4 (Q9H3Z4 whole entry, looked up): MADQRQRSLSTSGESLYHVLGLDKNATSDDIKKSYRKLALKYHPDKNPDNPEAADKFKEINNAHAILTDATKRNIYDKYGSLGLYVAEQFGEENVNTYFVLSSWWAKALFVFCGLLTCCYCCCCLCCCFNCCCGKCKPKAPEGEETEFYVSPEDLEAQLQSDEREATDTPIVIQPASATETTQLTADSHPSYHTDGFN
inactive: vemurafenib 0.001 | [1] -0.02 | barasertib 0.008 | [2] -0.031 | volasertib 0.012 | [3] 0.015 | [5] 0.243 | saracatinib 0.01 | sotrastaurin 0.041 | alvocidib -0.216 | Tubastatin A 0.062 | [6] 0.019 | defactinib 0.011 | [7] 0.054 | encorafenib 0.016 | [8] -0.057 | alisertib -0.119 | [9] 0.019 | gefitinib -0.039
active: [4] -0.476

DOCK7 (UniProt Q96N67)
Chain of UniProt Q96N67 (Q96N67 whole entry, looked up): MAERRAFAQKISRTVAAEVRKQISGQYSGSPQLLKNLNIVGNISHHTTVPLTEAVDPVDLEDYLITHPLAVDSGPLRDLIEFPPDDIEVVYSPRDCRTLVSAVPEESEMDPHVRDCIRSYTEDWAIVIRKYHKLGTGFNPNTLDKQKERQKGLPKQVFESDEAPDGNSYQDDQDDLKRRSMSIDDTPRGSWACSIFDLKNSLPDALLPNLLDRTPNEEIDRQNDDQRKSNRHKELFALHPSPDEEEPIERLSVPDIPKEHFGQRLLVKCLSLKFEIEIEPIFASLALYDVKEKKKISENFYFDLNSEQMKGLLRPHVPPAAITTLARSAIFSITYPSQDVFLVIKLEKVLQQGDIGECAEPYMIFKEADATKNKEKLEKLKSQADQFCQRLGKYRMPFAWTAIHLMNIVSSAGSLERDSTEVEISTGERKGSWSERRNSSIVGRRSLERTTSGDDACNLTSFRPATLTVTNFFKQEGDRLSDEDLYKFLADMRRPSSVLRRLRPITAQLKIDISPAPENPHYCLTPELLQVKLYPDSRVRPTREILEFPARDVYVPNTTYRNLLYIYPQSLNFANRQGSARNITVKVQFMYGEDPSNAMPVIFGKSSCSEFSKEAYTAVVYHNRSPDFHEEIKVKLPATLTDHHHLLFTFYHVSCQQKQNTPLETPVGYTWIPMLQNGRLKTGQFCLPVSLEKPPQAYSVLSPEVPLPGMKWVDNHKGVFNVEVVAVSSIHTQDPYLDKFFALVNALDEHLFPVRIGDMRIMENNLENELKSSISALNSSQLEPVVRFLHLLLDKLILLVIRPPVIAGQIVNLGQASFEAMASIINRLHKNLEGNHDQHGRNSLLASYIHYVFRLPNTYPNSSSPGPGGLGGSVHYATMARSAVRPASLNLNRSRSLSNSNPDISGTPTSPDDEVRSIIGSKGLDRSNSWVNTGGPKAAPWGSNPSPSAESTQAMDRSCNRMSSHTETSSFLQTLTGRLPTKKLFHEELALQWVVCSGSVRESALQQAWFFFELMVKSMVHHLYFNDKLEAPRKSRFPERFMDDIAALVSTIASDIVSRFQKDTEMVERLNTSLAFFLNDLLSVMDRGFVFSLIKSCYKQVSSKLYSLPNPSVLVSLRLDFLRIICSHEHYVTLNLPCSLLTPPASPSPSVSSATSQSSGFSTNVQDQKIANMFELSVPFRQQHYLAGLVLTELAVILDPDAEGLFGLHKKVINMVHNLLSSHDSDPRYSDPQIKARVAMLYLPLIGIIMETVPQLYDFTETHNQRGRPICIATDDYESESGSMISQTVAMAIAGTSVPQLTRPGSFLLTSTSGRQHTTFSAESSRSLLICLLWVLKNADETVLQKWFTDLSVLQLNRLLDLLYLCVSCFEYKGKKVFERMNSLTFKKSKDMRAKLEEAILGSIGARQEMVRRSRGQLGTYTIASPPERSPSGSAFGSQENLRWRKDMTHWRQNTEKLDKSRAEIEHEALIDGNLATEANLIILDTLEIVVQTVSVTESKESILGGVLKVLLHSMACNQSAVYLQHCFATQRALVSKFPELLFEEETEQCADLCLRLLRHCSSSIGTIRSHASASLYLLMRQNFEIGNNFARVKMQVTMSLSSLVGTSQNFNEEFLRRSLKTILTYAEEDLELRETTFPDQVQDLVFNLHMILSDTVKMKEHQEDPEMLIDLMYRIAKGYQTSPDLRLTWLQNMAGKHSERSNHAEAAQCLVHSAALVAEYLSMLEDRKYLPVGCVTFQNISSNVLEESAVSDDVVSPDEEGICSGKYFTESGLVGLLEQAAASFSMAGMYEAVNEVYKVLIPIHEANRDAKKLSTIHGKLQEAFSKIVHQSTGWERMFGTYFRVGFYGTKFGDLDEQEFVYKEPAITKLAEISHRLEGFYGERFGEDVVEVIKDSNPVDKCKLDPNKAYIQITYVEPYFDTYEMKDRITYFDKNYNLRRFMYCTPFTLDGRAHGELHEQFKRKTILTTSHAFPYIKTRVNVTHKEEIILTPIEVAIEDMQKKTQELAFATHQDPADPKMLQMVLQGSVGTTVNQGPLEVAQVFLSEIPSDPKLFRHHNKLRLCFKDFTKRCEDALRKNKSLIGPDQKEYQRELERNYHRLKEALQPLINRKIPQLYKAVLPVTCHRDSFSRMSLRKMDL
inactive: vemurafenib 0.045 | [1] 0.021 | barasertib 0.027 | [2] -0.057 | volasertib -0.01 | [3] 0 | [4] -0.068 | [5] -0.041 | saracatinib -0.028 | sotrastaurin 0.02 | alvocidib 0.007 | Tubastatin A -0.238 | [6] 0.006 | defactinib -0.014 | [7] -0.035 | encorafenib 0.006 | [8] 0.038 | alisertib 0.032 | [9] 0.026 | gefitinib 0.017

CUL1 (UniProt Q13616)
Chain of UniProt Q13616 (Q13616 whole entry, looked up): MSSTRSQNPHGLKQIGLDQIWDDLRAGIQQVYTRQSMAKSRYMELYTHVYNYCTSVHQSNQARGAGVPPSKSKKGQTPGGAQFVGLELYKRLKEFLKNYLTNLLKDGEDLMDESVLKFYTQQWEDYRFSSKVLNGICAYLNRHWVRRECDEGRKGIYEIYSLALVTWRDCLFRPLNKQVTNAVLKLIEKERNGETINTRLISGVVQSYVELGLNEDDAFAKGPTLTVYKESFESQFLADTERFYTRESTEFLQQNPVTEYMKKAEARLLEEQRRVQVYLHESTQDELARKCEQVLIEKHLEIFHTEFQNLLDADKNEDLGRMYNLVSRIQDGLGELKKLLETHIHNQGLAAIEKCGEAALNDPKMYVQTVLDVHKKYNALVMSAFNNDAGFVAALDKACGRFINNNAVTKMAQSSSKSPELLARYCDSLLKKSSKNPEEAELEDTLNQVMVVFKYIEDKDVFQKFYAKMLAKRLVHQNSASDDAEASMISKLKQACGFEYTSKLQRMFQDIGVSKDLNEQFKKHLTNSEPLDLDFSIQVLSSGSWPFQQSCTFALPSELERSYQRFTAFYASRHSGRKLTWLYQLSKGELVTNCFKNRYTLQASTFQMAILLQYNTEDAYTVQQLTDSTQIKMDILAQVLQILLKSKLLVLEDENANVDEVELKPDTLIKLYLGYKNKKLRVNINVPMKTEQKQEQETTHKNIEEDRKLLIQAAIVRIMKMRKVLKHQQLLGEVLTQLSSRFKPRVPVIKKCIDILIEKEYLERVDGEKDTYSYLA
inactive: vemurafenib -0.008 | [1] 0.001 | barasertib -0.011 | [2] 0.034 | volasertib 0.029 | [3] 0.004 | [4] -0.013 | [5] 0.029 | saracatinib -0.023 | sotrastaurin -0.029 | alvocidib -0.008 | Tubastatin A 0.008 | [6] 0.001 | defactinib -0.019 | [7] 0.013 | encorafenib 0 | [8] -0.042 | alisertib -0.01 | [9] 0.011 | gefitinib -0.038

COTL1 (UniProt Q14019)
Chain of UniProt Q14019 (Q14019 whole entry, looked up): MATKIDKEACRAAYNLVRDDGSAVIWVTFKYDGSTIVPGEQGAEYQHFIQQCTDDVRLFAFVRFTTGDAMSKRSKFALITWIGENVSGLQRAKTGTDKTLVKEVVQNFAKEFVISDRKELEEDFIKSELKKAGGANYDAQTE
active: [4] 0.37
inactive: vemurafenib -0.002 | [1] -0.017 | barasertib -0.068 | [2] 0.019 | volasertib 0.02 | [3] 0.027 | [5] -0.076 | saracatinib -0.019 | sotrastaurin -0.045 | alvocidib 0.021 | Tubastatin A 0.004 | [6] -0.021 | defactinib -0.04 | [7] -0.008 | encorafenib -0.033 | [8] -0.029 | alisertib -0.009 | [9] -0.001 | gefitinib -0.002

COMT (UniProt P21964)
Chain of UniProt P21964 (P21964 whole entry, looked up): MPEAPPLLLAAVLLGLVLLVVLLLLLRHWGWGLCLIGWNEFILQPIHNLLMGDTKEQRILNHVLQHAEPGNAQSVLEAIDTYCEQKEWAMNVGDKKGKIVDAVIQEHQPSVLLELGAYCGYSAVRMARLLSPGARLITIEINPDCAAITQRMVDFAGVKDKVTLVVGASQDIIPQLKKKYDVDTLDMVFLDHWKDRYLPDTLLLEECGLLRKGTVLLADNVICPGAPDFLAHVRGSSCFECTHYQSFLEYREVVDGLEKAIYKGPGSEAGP
inactive: vemurafenib -0.052 | [1] 0.012 | barasertib 0.024 | [2] -0.101 | volasertib -0.056 | [3] 0.039 | [4] 0.026 | [5] 0.005 | saracatinib 0.008 | sotrastaurin 0.036 | alvocidib 0.012 | Tubastatin A -0.162 | [6] -0.016 | defactinib 0.016 | [7] -0.013 | encorafenib 0.028 | [8] 0.059 | alisertib 0.022 | [9] 0.025 | gefitinib 0.013
